Assay outcomes (PubChem BioAssay)
Hits are enriched below; roughly 0.44% of the tested compounds scored in any of these assays.
YopH inh = blocks Yersinia enterocolitica YopH tyrosine phosphatase; fluorescence Ex485/Em525; inhibition, % (no concentration beside the values); actives 0.16% (n = 140,000); in the data active means inhibition above about 50%
RmlC RmlD mix = inhibitors of RmlC and RmlD coupled enzymes | inhibition, % at 5.5 µM | actives 0.39% (n = 110,000) | AID 1532 | RmlC/RmlD coupled enzyme inhibition, 384-well mixture HTS; in the data active means inhibition above about 30%, passing the limit was not always enough
Large screens that a line does not name were inactive.

CCC(=O)Nc1nonc1-c1nc2ccccc2n1CCC(C)C	YopH inh 57
O=C(NCCN1CCOCC1)c1ccc(F)cc1	none
Cn1c(C(=O)N2CCN(C(=O)c3ccco3)CC2)cc2c(=O)n3ccccc3nc21	RmlC RmlD mix 96
O=C(c1ccc([N+](=O)[O-])cc1)n1nc(-c2ccccc2)nc1NCc1ccc(F)cc1	none (no result: RmlC RmlD mix)
Cc1[nH]c2ccccc2c1C(=O)C(=O)N1CC=C(c2ccccc2)CC1	none (no result: RmlC RmlD mix)
CC(=O)[C@@H]1[C@@H]2C(=O)N(c3ccc(F)c(Cl)c3)C(=O)[C@@H]2C2c3ccccc3C=CN21 (stereo not given in full)	YopH inh 71
Nc1cnc(Br)cc1Br	none (no result: RmlC RmlD mix)
CCSCCc1nnc(NC(=O)Nc2cccc(C(F)(F)F)c2)s1	none (no result: RmlC RmlD mix)
CCOC(=O)C1CCCN(C(=S)Nc2cc(C)cc(C)c2)C1 (stereo not given)	none
COc1ccc(CC(=O)NNc2ncnc3c2cnn3-c2ccc(C)cc2)cc1OC	none (no result: RmlC RmlD mix)
CCCc1cc(=O)oc2cc(C)c(CN3CCCC3)c(O)c12	none (no result: RmlC RmlD mix)
O=C(Nc1nc(-c2ccccn2)cs1)C1CC(=O)N(c2ccc3c(c2)OCCO3)C1 (stereo not given)	none (no result: RmlC RmlD mix)
N#Cc1cc2c(nc1SCC(=O)Nc1nccs1)CCCCC2	none
COc1cccc(-c2cc(C(F)(F)F)n3nc(N)nc3n2)c1	none
COC(=O)Cc1cnc(NC(=O)C2C3CCC(C3)C2C(=O)O)s1 (stereo not given)	YopH inh 51
O=C(O)CCCCC1CCSS1 (stereo not given)	RmlC RmlD mix 73 (no result: YopH inh)
COC(=O)c1ccc(NC(=O)C2C3CCC(C3)C2C(=O)O)cc1 (stereo not given)	none
COc1ccc2cc(C(=O)NCc3ccco3)c(=O)oc2c1	none
Cc1cc(NCCN2CCOCC2)n2nc(C)c(-c3ccccc3)c2n1	none
COc1ccc(-n2c(NC(=O)c3ccco3)c(C#N)c3nc4ccccc4nc32)cc1	YopH inh 90
O=[N+]([O-])c1ccc(/C=N/n2cnc3ccccc32)s1	none (no result: RmlC RmlD mix)
CC(C)(C)c1cc(C(=O)Nc2ccccc2)ccn1	none
CC(C)(C)C(=O)[C@@H]1[C@@H]2C(=O)N(Cc3ccccc3)C(=O)[C@@H]2[C@H]2c3ccccc3C=CN12	none
CCOC(=O)c1c(C)nc(C)c(C(=O)OCC)c1-c1ccc(Br)cc1	none (no result: RmlC RmlD mix)
CCN(CC)CCNC(=O)Cc1c(C(=O)O)n(C)c2ccccc12	none
NC(=O)c1ccc(N=Cc2ccc([N+](=O)[O-])s2)cc1	YopH inh 92 (no result: RmlC RmlD mix)
Cc1ccc(S(=O)(=O)CCC(=O)N2CCN(c3ccc(Cl)cc3)CC2)cc1	none
CC(=O)[C@@H]1[C@@H]2C(=O)N(C3CCCCC3)C(=O)[C@@H]2C2c3ccccc3C=CN21 (stereo not given in full)	none
C=CCn1c(-c2cc(OC)c(OC)c(OC)c2)n[nH]c1=S	none
COCCNc1cc(C)nc2c(-c3ccccc3OC)c(C)nn12	none
COc1ccc(O)c(C(C)(C)C)c1	none (no result: YopH inh)
CCOC(=O)C1CCCN(Cc2sccc2C)C1 (stereo not given)	none (no result: RmlC RmlD mix)
COc1ccc(CN(C)CC(=O)Nc2ccc(Cl)cc2C(F)(F)F)c(OC)c1	none (no result: RmlC RmlD mix)
CCCCCCCC1=CC2=CC(=O)C(C)(OC(C)=O)C(=O)C2=CN1CCc1ccccc1 (stereo not given)	YopH inh 50 (no result: RmlC RmlD mix)
CNC(CC(C)C)C(=O)NC1C(=O)NC(CC(N)=O)C(=O)NC2C(=O)NC3C(=O)NC(C(=O)NC(C(=O)O)c4cc(O)cc(O)c4-c4cc3ccc4O)C(O)c3ccc(c(Cl)c3)Oc3cc2cc(c3OC2OC(CO)C(O)C(O)C2OC2CC(C)(N)C(O)C(C)O2)Oc2ccc(cc2Cl)C1O (stereo not given)	none (no result: YopH inh)
COc1ccccc1NC(=O)c1sc2ncn(Cc3cccc(C)c3)c(=O)c2c1C	RmlC RmlD mix 66
CCOc1ccc(S(=O)(=O)Nc2ccc(O)c(Sc3ncn[nH]3)c2)cc1	none (no result: RmlC RmlD mix)
CCCc1cc(=O)oc2c(CN3CCCC3)c(O)c(Cl)cc12	RmlC RmlD mix 59
OC(CNCCC1C=Nc2ccccc21)Cn1c2ccc(Cl)cc2c2cc(Cl)ccc21 (stereo not given)	none (no result: RmlC RmlD mix)
Cc1c(C)c2cc(Cl)c(O)c(CN3CCCC(C)C3)c2oc1=O (stereo not given)	RmlC RmlD mix 112
O=C1c2ccccc2C(=O)C12OC2c1cccc2ccccc12 (stereo not given)	YopH inh 99 (no result: RmlC RmlD mix)
Cc1cc(NCCN2CCOCC2)n2c(nc3ccccc32)c1C#N	none
CCOc1ccc(Nc2nc(Cc3nnc(SCC(=O)NCc4ccco4)n3CC)cs2)cc1	none
COc1ccc2nc3oc(C(=O)N4CCC(C(N)=O)CC4)cc3cc2c1	RmlC RmlD mix 34
Cc1c(C)c2cc(Cl)c(O)c(CN3CCN(C)CC3)c2oc1=O	RmlC RmlD mix 97
CCOc1ccccc1C1C(C#N)=C(N)Nc2onc(-c3ccccc3)c21 (stereo not given)	YopH inh 65
CCSc1nnc(NC(=O)CSc2nc3c(cc2C#N)CCCC3)s1	RmlC RmlD mix inconclusive
